BaF3 parental – reduces parental Ba/F3 cell viability, JAK2V617F counter-screen; CellTiter-Glo ATP luminescence; inhibition, % at 5.6 µM; 220,000 compounds, 1.1% hits; AID 1486;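 active means inhibition above a per-campaign cutoff, the mean inhibition of all tested compounds plus 3 SD, cut at about 27% in these data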
Ba/F3 V617F tox – loss of viability in JAK2V617F-driven Ba/F3 cells; Ba/F3 EpoR-JAK2V617F viability, ATP luminescence; inhibition, % at 5.6 µM; 220,000 compounds, 1.1% hits; AID 1446;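 active means inhibition above the campaign mean plus 3 SD over all tested compounds, cut at about 24% in these data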;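 further: cytokine-independent growth of Ba/F3 cells driven by EpoR plus mutant JAK2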
KLF5 inhibitor – suppresses KLF5 promoter-driven expression; DLD-1 KLF5 promoter-luciferase reporter, luminescence; inhibition, % at 5 µM; 290,000 compounds, 0.23% hits; AID 1700;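 active means inhibition above a per-plate limit of that plate's mean compound inhibition plus 3 SD, cut at about 60% in these data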;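 further: higher means less KLF5 promoter-driven luciferase light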
APP transl inh – APP translation inhibition. SH-SY5Y APP 5'UTR-luciferase reporter, luminescence. inhibition, % at 2 µM. 190,000 compounds, 0.82% hits. AID 1285;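 active means inhibition above a set limit, derived from the sample mean plus 3 SD, cut at about 45% in these data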
IEC-6 cytotox – counter-screen for KLF5 inhibitors: cytotoxicity in IEC-6 cells; 290,000 compounds, 0.78% hits; inhibition, % at 5 µM; IEC-6 cytotoxicity, luminescence viability; in the data active means inhibition above about 22%
aSyn 5UTR inh – MLPCN primary screen, SNCA 5' untranslated region; AID 1813; 300,000 compounds, 0.82% hits; alpha-synuclein 5'UTR reporter, inhibitor activity; inhibition, % (tested at 7.5 µM); in the data active means inhibition above about 60%;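 further: H4 neuroglioblastoma cells stably carrying SNCA 5'UTR luciferase fusion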
Of the large screens only hits and unclear results are named; the others gave an inactive call. An excerpt weighted towards active compounds, which were near 2.2% of everything screened.

COc1ccccc1NC(=O)C(C)OC(=O)c1nc2nc(C)cc(C)n2n1 (stereo not given)	none (no result: BaF3 parental, Ba/F3 V617F tox, KLF5 inhibitor, APP transl inh, IEC-6 cytotox)
N#Cc1c(N2CCSCC2)nsc1-c1ccccc1Cl	none (no result: BaF3 parental, Ba/F3 V617F tox, APP transl inh)
N#Cc1c(NC(=O)c2ccccc2)sc2c1CCCCC2	none
CCOc1ccc(NC(=O)Nc2cc(OCC(F)(F)F)cc(OCC(F)(F)F)c2)cc1	none
CCCCN(CCCC)C(=O)c1cc2ccccc2c(=O)o1	BaF3 parental 37
COc1ccc(NC(=O)CCNS(=O)(=O)c2cccc3nsnc23)cc1OC	none
CCN1/C(=C/c2ccc3cc(C)ccc3[n+]2CC)Sc2ccc3sccc3c21	aSyn 5UTR inh 131 (no result: BaF3 parental, Ba/F3 V617F tox, KLF5 inhibitor, APP transl inh, IEC-6 cytotox)
COc1cc(-c2cc(C(=O)N3CCN(c4ccccn4)CC3)c3ccccc3n2)cc(OC)c1OC	IEC-6 cytotox 32.7
COC(=O)CN1C(=O)N/C(=C/c2cc(OC)c(OC)cc2C)C1=O	BaF3 parental 89.7
CCOC(=O)C1=C(C)OC(N)=C(C#N)C1c1cc2c(cc1[N+](=O)[O-])OCO2 (stereo not given)	none
O=C(/C=C/c1ccc(O)c(O)c1)c1ccccc1O	BaF3 parental 40, Ba/F3 V617F tox 84 (no result: APP transl inh)
CCOC(=O)c1cn(Cc2ccccc2)nc1-c1ccccc1	none (no result: BaF3 parental, Ba/F3 V617F tox, KLF5 inhibitor, APP transl inh, IEC-6 cytotox)
O=c1c2ccccc2nc(N/N=C/c2ccc(O)cc2)n1O	none
CCOC(=O)c1[nH]c(C)c(CN(C(C)=O)c2ccc(OCC)cc2)c1C	IEC-6 cytotox 32.1
CCCCCn1c(N)c(C#N)c2nc3ccccc3nc21	none
CCCN(CCC)S(=O)(=O)c1ccc(C(=O)Nc2nnc(-c3cccc(OC)c3)o2)cc1	aSyn 5UTR inh 70
COc1cc(C(=O)O/N=C(\N)Cc2ccc([N+](=O)[O-])cc2)cc(OC)c1OC	aSyn 5UTR inh 81 (no result: APP transl inh)
Cc1ccc(C(=O)N2CCCC(N3CCN(c4cccc(C(F)(F)F)c4)CC3)C2)s1 (stereo not given)	none (no result: BaF3 parental, Ba/F3 V617F tox, APP transl inh)
Cc1ccc(S(=O)(=O)CC(=O)Nc2ccc3nc(C)sc3c2)cc1	none (no result: BaF3 parental, Ba/F3 V617F tox, APP transl inh)
O=c1c(/C=N/Nc2ccccc2)c(Sc2nnnn2-c2ccccc2)nc2ccccn12	APP transl inh 75 (no result: aSyn 5UTR inh)
COc1ccc2oc(C(=O)OCC(=O)NC3CCCCC3)c(C)c2c1	none (no result: BaF3 parental, Ba/F3 V617F tox, KLF5 inhibitor, APP transl inh, IEC-6 cytotox)
CN(C)NC1=CC(=[N+]2CCCC2)CC(C)(C)C1	none
CCOc1ccccc1NC(=O)C(=O)N/N=C/c1cc(Br)ccc1O	APP transl inh 59
C#CC[N+](C)(C)CCCCCCCCCCCC	BaF3 parental 76.4, Ba/F3 V617F tox 79.7, aSyn 5UTR inh 77.0
O=C(CCCCCNc1nc(=S)[nH]c2ccccc12)NCc1ccccc1Cl	none
CC(=O)OCC[n+]1c(C)n(-c2ccccc2)c2ccc(Cl)cc21	none
O=C(O)c1ccc(Cl)c(S(=O)(=O)NCC2CCCO2)c1 (stereo not given)	APP transl inh 57
Cc1ccc(CNC(=S)Nc2ccc(NS(=O)(=O)c3ccc(C)cc3)cc2)cc1	none (no result: BaF3 parental, Ba/F3 V617F tox, APP transl inh)
Cc1ccc(CSCC(=O)NCc2cccnc2)cc1	none
O=C(NN=C1CCCC1)c1n[nH]c2c1CCCC2	APP transl inh 92
COc1cc(OC)c2cc[nH]c2c1	none
FC(F)(F)c1ccc(Sc2nnc(-c3cccs3)n2CC2CCCO2)nc1 (stereo not given)	none
CCN1CCN(c2ccc(S(=O)(=O)N3CCCCC3)cc2NC(=O)c2ccc([N+](=O)[O-])o2)CC1	none (no result: BaF3 parental, Ba/F3 V617F tox, KLF5 inhibitor, APP transl inh, IEC-6 cytotox)
Cc1ccc(NC(=O)c2ccc3c(c2)OCCO3)cc1C	aSyn 5UTR inh 74 (no result: BaF3 parental, Ba/F3 V617F tox, APP transl inh)
Clc1ccc(-c2nc(/C=N/N3CCOCC3)c3ccccn23)cc1	none
c1ccc(-c2nnsc2-c2ncc[nH]2)cc1	none
Cc1ccc2c(c1)CCCN2C(=O)c1ccc2c(c1)OCO2	BaF3 parental 29.6, Ba/F3 V617F tox 28.8
Cc1ccsc1/C=N\NC(=O)c1n[nH]c2c1CCC2	aSyn 5UTR inh 69
CN(C)c1cccc(C(=O)NNC(=O)CSc2ccccc2)c1	none (no result: BaF3 parental, Ba/F3 V617F tox, APP transl inh)
O=C(Nc1ccc(OCC(F)(F)C(F)F)c(C(F)(F)F)c1)c1ccccc1O	BaF3 parental 86.6, Ba/F3 V617F tox 47.6
O=C1C=C(c2ccccc2)CC(c2cccs2)C1n1cnc([N+](=O)[O-])c1 (stereo not given)	none
CCOC(=O)c1ccccc1NC(=O)COC(=O)C(CCSC)NC(=O)COc1ccccc1 (stereo not given)	none (no result: BaF3 parental, Ba/F3 V617F tox, KLF5 inhibitor, APP transl inh, IEC-6 cytotox)
CCOc1cc(/C=N\NC(=O)c2ccc(NC(=O)C(C)(C)C)cc2)ccc1OC(=O)c1ccc(OC)cc1	APP transl inh 93.9
CCCCCCn1nc(C(=O)N(CCOC)c2c(N)n(CCCC)c(=O)[nH]c2=O)c2ccccc2c1=O	none (no result: BaF3 parental, Ba/F3 V617F tox, KLF5 inhibitor, APP transl inh, IEC-6 cytotox)
CCOC(=O)c1ccc(NC(=O)Cn2nnc3ccccc32)cc1	BaF3 parental 59 (no result: aSyn 5UTR inh)
NC(=S)N/N=C/c1ccccc1OCCSc1ccc(Cl)cc1	BaF3 parental 44.0, Ba/F3 V617F tox 44.5
CC1CCCCN1CCCNC(=O)c1ccc(NC(=O)C2=CSCCO2)cc1 (stereo not given)	none (no result: BaF3 parental, Ba/F3 V617F tox, APP transl inh)
CCN(CC(=O)Nc1c(F)cccc1F)C(=O)CCN1C(=O)c2cccc([N+](=O)[O-])c2C1=O	none (no result: BaF3 parental, Ba/F3 V617F tox, KLF5 inhibitor, APP transl inh, IEC-6 cytotox)
COc1ccc(-n2nnnc2SCC(=O)c2cccc(OC)c2)cc1	none
O=C(O)C1CSC(c2ccccc2)N1C(=O)c1ccco1 (stereo not given)	APP transl inh 49.9
O=C(C1CC(=O)N(c2ccccc2)C1)N1CCN(c2ccccc2F)CC1 (stereo not given)	none (no result: BaF3 parental, Ba/F3 V617F tox, APP transl inh)
Cc1ccc(-n2c(C)cc(C)c(C#N)c2=O)cc1Cl	APP transl inh 62
CCc1ccc(NC(=O)CCNS(=O)(=O)c2cccc3nsnc23)cc1	BaF3 parental 61.5
Cc1cc(C(=O)COc2cccnc2[N+](=O)[O-])c(C)n1-c1ccccc1F	aSyn 5UTR inh 67.5 (no result: APP transl inh)
Cc1cccc(NC(=S)N/N=C/c2c[nH]c3ccccc23)c1	APP transl inh 86
CC(=O)N1CCc2c(sc(NC(=O)c3ccc4c(c3)OCCO4)c2C#N)C1	APP transl inh 59.1
O=C1C2CCCN2C(c2ccccc2)N1c1ccc(F)cc1 (stereo not given)	none
COc1ccc(-c2coc3cc4oc(=O)cc(C)c4cc23)cc1F	none
CCc1nnc(NC(=O)CCC(=O)NC2CC2)s1	none (no result: BaF3 parental, Ba/F3 V617F tox, APP transl inh)
Cc1cc(C)n(-c2cc(Cl)cc(Cl)c2)c(=O)c1C#N	none
O=C(NCCC1CCCCN1S(=O)(=O)c1ccc(Cl)cc1)C(=O)NCc1ccncc1 (stereo not given)	aSyn 5UTR inh 62 (no result: BaF3 parental, Ba/F3 V617F tox, KLF5 inhibitor, APP transl inh, IEC-6 cytotox)
COc1ccc(CCNC(=O)CCc2nnc(Cc3ccc4c(c3)OCO4)o2)c(OC)c1	none (no result: BaF3 parental, Ba/F3 V617F tox, APP transl inh)
CCCCn1c(NC(C)=O)c(C#N)c2nc3ccccc3nc21	APP transl inh 52
